Test in all cases: yeast three-hybrid, YBZ-1, SC-Leu-His + 0.5 mM 3-AT, 4 days
Holding throughout (details): tags: N-Gal4 AD-HA kept; label: inside an RPR1-promoter hybrid RNA with tandem MS2 sites; ssRNA

For one experiment, the target named is PUM1 PUF domain R1-RRS (Homo sapiens, UniProt Q14671 828-1176, S863R;Q867S). The gist of the method:
(§1)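 Matching RNA elements and Pumilio-1 PUF domain libraries, randomized at the three base-contacting residues of every repeat, were co-expressed from a centromeric plasmid in strain YBZ-1 (LexA–MS2 coat fusion, HIS3 reporter). The repeat regions were PCR-amplified and Illumina-sequenced from cells grown four days on SC-Leu (input) or SC-Leu-His + 0.5 mM 3-AT (selection). The interaction score is the log change in variant frequency from input to selection. It is computed in log2, with a pseudocount of 1 for absent variants.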

The target in the next experiment is PUM1 PUF domain R1-KSL (Homo sapiens, UniProt Q14671 828-1176, S863K;R864S;Q867L). In a few lines:
as §1

The next experiment has as its target PUM1 PUF domain R5-GFM (Homo sapiens, UniProt Q14671 828-1176, C1007G;R1008F;Q1011M). The gist of the method: as §1
The next experiment addresses PUM1 PUF domain R5-ERL (Homo sapiens, UniProt Q14671 828-1176, C1007E;Q1011L). In a few lines: as §1
Another experiment concerns the target PUM1 PUF domain R5-KMW (Homo sapiens, UniProt Q14671 828-1176, C1007K;R1008M;Q1011W). The gist of the method:
as §1

In a further experiment the target is PUM1 PUF domain R5-KTV (Homo sapiens, UniProt Q14671 828-1176, C1007K;R1008T;Q1011V). The gist of the method:
as §1

The next experiment concerns the target PUM1 PUF domain R8-RRN (Homo sapiens, UniProt Q14671 828-1176, N1122R;Y1123R;Q1126N). In a few lines: as §1
Another experiment deals with PUM1 PUF domain R4-CMV (Homo sapiens, UniProt Q14671 828-1176, N971C;H972M;Q975V). The gist of the method:
as §1

Another experiment concerns the target PUM1 PUF domain R5-VHL (Homo sapiens, UniProt Q14671 828-1176, C1007V;R1008H;Q1011L). The gist of the method: as §1
The next experiment deals with T1, PUM1 PUF domain R6-FRI (Homo sapiens, UniProt Q14671 828-1176, N1043F;Y1044R;Q1047I).
T1 sequence: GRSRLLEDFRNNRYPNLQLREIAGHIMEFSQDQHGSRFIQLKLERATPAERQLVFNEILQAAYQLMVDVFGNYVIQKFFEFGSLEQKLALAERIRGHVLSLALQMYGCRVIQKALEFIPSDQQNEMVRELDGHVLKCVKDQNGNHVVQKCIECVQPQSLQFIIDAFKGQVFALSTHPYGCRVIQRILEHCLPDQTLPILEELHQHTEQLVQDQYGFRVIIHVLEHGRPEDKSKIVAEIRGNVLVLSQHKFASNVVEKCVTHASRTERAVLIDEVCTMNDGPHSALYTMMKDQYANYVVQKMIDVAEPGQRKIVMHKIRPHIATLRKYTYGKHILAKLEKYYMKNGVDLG
In a few lines: as §1

Another experiment deals with PUM1 PUF domain R4-ALY (Homo sapiens, UniProt Q14671 828-1176, N971A;H972L;Q975Y). In a few lines: as §1
The target in a further experiment is PUM1 PUF domain R3-FRW (Homo sapiens, UniProt Q14671 828-1176, C935F;Q939W). In a few lines:
as §1

The target of a further experiment is PUM1 PUF domain R3-WFE (Homo sapiens, UniProt Q14671 828-1176, C935W;R936F;Q939E). In a few lines:
as §1

Another experiment concerns the target PUM1 PUF domain R3-QRG (Homo sapiens, UniProt Q14671 828-1176, C935Q;Q939G). In a few lines:
as §1

Another experiment concerns the target PUM1 PUF domain R3-QPS (Homo sapiens, UniProt Q14671 828-1176, C935Q;R936P;Q939S). The gist of the method: as §1
The target of a further experiment is PUM1 PUF domain R3-RSL (Homo sapiens, UniProt Q14671 828-1176, C935R;R936S;Q939L). In a few lines: as §1
In a further experiment the target is PUM1 PUF domain R3-RAD (Homo sapiens, UniProt Q14671 828-1176, C935R;R936A;Q939D). The gist of the method: as §1
The next experiment has as its target PUM1 PUF domain R4-GNV (Homo sapiens, UniProt Q14671 828-1176, N971G;H972N;Q975V). The gist of the method: as §1
A further experiment has as its target PUM1 PUF domain R4-QGG (Homo sapiens, UniProt Q14671 828-1176, N971Q;H972G;Q975G). The gist of the method: as §1
The target in another experiment is PUM1 PUF domain R7-RGQ (Homo sapiens, UniProt Q14671 828-1176, S1079R;N1080G;E1083Q). In a few lines: as §1

PUM1 PUF domain R1-RRS, sequence (Q14671 828-1176 S863R/Q867S): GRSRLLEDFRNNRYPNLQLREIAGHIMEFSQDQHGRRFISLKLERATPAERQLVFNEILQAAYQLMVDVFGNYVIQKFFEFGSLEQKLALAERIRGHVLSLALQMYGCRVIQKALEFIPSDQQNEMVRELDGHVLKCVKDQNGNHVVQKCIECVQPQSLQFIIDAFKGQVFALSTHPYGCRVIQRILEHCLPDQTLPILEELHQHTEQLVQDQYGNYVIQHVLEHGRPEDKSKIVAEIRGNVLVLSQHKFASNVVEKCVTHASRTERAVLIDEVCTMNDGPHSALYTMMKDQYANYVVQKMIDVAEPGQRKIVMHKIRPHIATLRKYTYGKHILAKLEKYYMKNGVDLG
PUM1 PUF domain R4-CMV, sequence (Q14671 828-1176 N971C/H972M/Q975V): as the sequence (Q14671 828-1176 S863R/Q867S) above, with R36S, S40Q, N144C, H145M, Q148V counted along it
PUM1 PUF domain R4-QGG, sequence (Q14671 828-1176 N971Q/H972G/Q975G): as the sequence (Q14671 828-1176 S863R/Q867S) above, with R36S, S40Q, N144Q, H145G, Q148G counted along it
PUM1 PUF domain R5-GFM, sequence (Q14671 828-1176 C1007G/R1008F/Q1011M): as the sequence (Q14671 828-1176 S863R/Q867S) above, with R36S, S40Q, C180G, R181F, Q184M counted along it
PUM1 PUF domain R4-GNV, sequence (Q14671 828-1176 N971G/H972N/Q975V): as the sequence (Q14671 828-1176 S863R/Q867S) above, with R36S, S40Q, N144G, H145N, Q148V counted along it
PUM1 PUF domain R5-VHL, sequence (Q14671 828-1176 C1007V/R1008H/Q1011L): as the sequence (Q14671 828-1176 S863R/Q867S) above, with R36S, S40Q, C180V, R181H, Q184L counted along it
PUM1 PUF domain R1-KSL, sequence (Q14671 828-1176 S863K/R864S/Q867L): as the sequence (Q14671 828-1176 S863R/Q867S) above, with R36K, R37S, S40L counted along it
PUM1 PUF domain R3-QPS, sequence (Q14671 828-1176 C935Q/R936P/Q939S): as the sequence (Q14671 828-1176 S863R/Q867S) above, with R36S, S40Q, C108Q, R109P, Q112S counted along it
PUM1 PUF domain R8-RRN, sequence (Q14671 828-1176 N1122R/Y1123R/Q1126N): as the sequence (Q14671 828-1176 S863R/Q867S) above, with R36S, S40Q, N295R, Y296R, Q299N counted along it
PUM1 PUF domain R3-FRW, sequence (Q14671 828-1176 C935F/Q939W): as the sequence (Q14671 828-1176 S863R/Q867S) above, with R36S, S40Q, C108F, Q112W counted along it

“GGCUAGAACUAGUGGAUCCCCCGGCGCCCGGCGGCUCGAGCCCGGGUAAGUGUAAAUCGUCUGCAUGCCGCCGGGCGCCAUGCCUGCAGGUCGACUCUAGAAAACAUG”: the binding signal in the experiment with PUM1 PUF domain R1-RRS was 5.02 log2 enrichment (interaction score); with PUM1 PUF domain R1-KSL, 2.8 log2 enrichment (interaction score).

Regarding “GGCUAGAACUAGUGGAUCCCCCGGCGCCCGGCGGCUCGAGCCCGGGUAAGUGUGAAUAGUCUGCAUGCCGCCGGGCGCCAUGCCUGCAGGUCGACUCUAGAAAACAUG”, the binding signal with PUM1 PUF domain R5-GFM was 2.5 log2 enrichment (interaction score); with PUM1 PUF domain R5-ERL, 1.92 log2 enrichment (interaction score).

With “GGCUAGAACUAGUGGAUCCCCCGGCGCCCGGCGGCUCGAGCCCGGGUAAGUGUCAAUAGUCUGCAUGCCGCCGGGCGCCAUGCCUGCAGGUCGACUCUAGAAAACAUG”, the binding signal in the experiment with PUM1 PUF domain R5-KMW was 3.19 log2 enrichment (interaction score); in the experiment with PUM1 PUF domain R5-KTV it was 2.38 log2 enrichment (interaction score); with PUM1 PUF domain R5-ERL, 3.87 log2 enrichment (interaction score).

For “GGCUAGAACUAGUGGAUCCCCCGGCGCCCGGCGGCUCGAGCCCGGGUAAGUGUAAAUAGUCUGCAUGCCGCCGGGCGCCAUGCCUGCAGGUCGACUCUAGAAAACAUG”, the binding signal was 2.81 log2 enrichment (interaction score) with PUM1 PUF domain R8-RRN; 2.52 log2 enrichment (interaction score) with PUM1 PUF domain R4-CMV; 2.67 log2 enrichment (interaction score) with PUM1 PUF domain R5-VHL; 2.5 log2 enrichment (interaction score) with PUM1 PUF domain R5-GFM; 1.25 log2 enrichment (interaction score) in the experiment with PUM1 PUF domain R5-KMW; 3.38 log2 enrichment (interaction score) with PUM1 PUF domain R6-FRI. Moreover, the binding signal with PUM1 PUF domain R4-ALY is 3.56 log2 enrichment (interaction score); with PUM1 PUF domain R5-ERL it was 5.49 log2 enrichment (interaction score).

“GGCUAGAACUAGUGGAUCCCCCGGCGCCCGGCGGCUCGAGCCCGGGUAAGUGUAAGUAGUCUGCAUGCCGCCGGGCGCCAUGCCUGCAGGUCGACUCUAGAAAACAUG”: the binding signal with PUM1 PUF domain R3-FRW was 4.16 log2 enrichment (interaction score); with PUM1 PUF domain R3-WFE, 3.04 log2 enrichment (interaction score); with PUM1 PUF domain R3-QRG, 3.07 log2 enrichment (interaction score).

As for “GGCUAGAACUAGUGGAUCCCCCGGCGCCCGGCGGCUCGAGCCCGGGUAAGUGUAAUUAGUCUGCAUGCCGCCGGGCGCCAUGCCUGCAGGUCGACUCUAGAAAACAUG”, the binding signal with PUM1 PUF domain R3-QPS is 3.41 log2 enrichment (interaction score); in the experiment with PUM1 PUF domain R3-RSL, 2.55 log2 enrichment (interaction score); with PUM1 PUF domain R3-QRG, 2.4 log2 enrichment (interaction score); with PUM1 PUF domain R3-RAD, 4.21 log2 enrichment (interaction score).

As for “GGCUAGAACUAGUGGAUCCCCCGGCGCCCGGCGGCUCGAGCCCGGGUAAGUGUAAAUGGUCUGCAUGCCGCCGGGCGCCAUGCCUGCAGGUCGACUCUAGAAAACAUG”, the binding signal in the experiment with PUM1 PUF domain R1-RRS was 2.51 log2 enrichment (interaction score).

For the sequence “GGCUAGAACUAGUGGAUCCCCCGGCGCCCGGCGGCUCGAGCCCGGGUAAGUGUAUAUAGUCUGCAUGCCGCCGGGCGCCAUGCCUGCAGGUCGACUCUAGAAAACAUG”, the binding signal is 2.92 log2 enrichment (interaction score) in the experiment with PUM1 PUF domain R4-GNV, 3.68 log2 enrichment (interaction score) with PUM1 PUF domain R4-CMV and 2.98 log2 enrichment (interaction score) with PUM1 PUF domain R4-QGG.

In the case of “GGCUAGAACUAGUGGAUCCCCCGGCGCCCGGCGGCUCGAGCCCGGGUAAGUGUAAAUUGUCUGCAUGCCGCCGGGCGCCAUGCCUGCAGGUCGACUCUAGAAAACAUG”, in the experiment with PUM1 PUF domain R1-RRS, the binding signal was 3.16 log2 enrichment (interaction score).

On to “GGCUAGAACUAGUGGAUCCCCCGGCGCCCGGCGGCUCGAGCCCGGGUAAGUGUACAUAGUCUGCAUGCCGCCGGGCGCCAUGCCUGCAGGUCGACUCUAGAAAACAUG”, for which the binding signal with PUM1 PUF domain R4-GNV was 1.41 log2 enrichment (interaction score); with PUM1 PUF domain R4-CMV it was 1.08 log2 enrichment (interaction score); with PUM1 PUF domain R4-QGG, 1.65 log2 enrichment (interaction score).

In the case of “GGCUAGAACUAGUGGAUCCCCCGGCGCCCGGCGGCUCGAGCCCGGGUAAGUCUAAAUAGUCUGCAUGCCGCCGGGCGCCAUGCCUGCAGGUCGACUCUAGAAAACAUG”, the binding signal with PUM1 PUF domain R7-RGQ was 4.22 log2 enrichment (interaction score).

Source of the values: PMC8384837, “Expanding the binding specificity for RNA recognition by a PUF domain”.
